Source: the supplement of paper PMC11732987, “Enantioselective OTUD7B fragment discovery through chemoproteomics screening and high-throughput optimisation” (Communications Chemistry, 2025)

What was measured:
Test in all cases: log2 ratio of Biotin-Ahx-Ub-VS probe labelling (fragment/DMSO); higher = less target engagement (more negative = stronger competition), active = hit call of the paper (q ≤ 0.05, log2 ratio ≤ -1)
Conditions in all cases: compound concentration: 200 uM; treatment time: 3 h
USP34 = USP34 (UniProt Q70CQ2)
USP34, sequence (Q70CQ2 whole entry, the tested form may be a part): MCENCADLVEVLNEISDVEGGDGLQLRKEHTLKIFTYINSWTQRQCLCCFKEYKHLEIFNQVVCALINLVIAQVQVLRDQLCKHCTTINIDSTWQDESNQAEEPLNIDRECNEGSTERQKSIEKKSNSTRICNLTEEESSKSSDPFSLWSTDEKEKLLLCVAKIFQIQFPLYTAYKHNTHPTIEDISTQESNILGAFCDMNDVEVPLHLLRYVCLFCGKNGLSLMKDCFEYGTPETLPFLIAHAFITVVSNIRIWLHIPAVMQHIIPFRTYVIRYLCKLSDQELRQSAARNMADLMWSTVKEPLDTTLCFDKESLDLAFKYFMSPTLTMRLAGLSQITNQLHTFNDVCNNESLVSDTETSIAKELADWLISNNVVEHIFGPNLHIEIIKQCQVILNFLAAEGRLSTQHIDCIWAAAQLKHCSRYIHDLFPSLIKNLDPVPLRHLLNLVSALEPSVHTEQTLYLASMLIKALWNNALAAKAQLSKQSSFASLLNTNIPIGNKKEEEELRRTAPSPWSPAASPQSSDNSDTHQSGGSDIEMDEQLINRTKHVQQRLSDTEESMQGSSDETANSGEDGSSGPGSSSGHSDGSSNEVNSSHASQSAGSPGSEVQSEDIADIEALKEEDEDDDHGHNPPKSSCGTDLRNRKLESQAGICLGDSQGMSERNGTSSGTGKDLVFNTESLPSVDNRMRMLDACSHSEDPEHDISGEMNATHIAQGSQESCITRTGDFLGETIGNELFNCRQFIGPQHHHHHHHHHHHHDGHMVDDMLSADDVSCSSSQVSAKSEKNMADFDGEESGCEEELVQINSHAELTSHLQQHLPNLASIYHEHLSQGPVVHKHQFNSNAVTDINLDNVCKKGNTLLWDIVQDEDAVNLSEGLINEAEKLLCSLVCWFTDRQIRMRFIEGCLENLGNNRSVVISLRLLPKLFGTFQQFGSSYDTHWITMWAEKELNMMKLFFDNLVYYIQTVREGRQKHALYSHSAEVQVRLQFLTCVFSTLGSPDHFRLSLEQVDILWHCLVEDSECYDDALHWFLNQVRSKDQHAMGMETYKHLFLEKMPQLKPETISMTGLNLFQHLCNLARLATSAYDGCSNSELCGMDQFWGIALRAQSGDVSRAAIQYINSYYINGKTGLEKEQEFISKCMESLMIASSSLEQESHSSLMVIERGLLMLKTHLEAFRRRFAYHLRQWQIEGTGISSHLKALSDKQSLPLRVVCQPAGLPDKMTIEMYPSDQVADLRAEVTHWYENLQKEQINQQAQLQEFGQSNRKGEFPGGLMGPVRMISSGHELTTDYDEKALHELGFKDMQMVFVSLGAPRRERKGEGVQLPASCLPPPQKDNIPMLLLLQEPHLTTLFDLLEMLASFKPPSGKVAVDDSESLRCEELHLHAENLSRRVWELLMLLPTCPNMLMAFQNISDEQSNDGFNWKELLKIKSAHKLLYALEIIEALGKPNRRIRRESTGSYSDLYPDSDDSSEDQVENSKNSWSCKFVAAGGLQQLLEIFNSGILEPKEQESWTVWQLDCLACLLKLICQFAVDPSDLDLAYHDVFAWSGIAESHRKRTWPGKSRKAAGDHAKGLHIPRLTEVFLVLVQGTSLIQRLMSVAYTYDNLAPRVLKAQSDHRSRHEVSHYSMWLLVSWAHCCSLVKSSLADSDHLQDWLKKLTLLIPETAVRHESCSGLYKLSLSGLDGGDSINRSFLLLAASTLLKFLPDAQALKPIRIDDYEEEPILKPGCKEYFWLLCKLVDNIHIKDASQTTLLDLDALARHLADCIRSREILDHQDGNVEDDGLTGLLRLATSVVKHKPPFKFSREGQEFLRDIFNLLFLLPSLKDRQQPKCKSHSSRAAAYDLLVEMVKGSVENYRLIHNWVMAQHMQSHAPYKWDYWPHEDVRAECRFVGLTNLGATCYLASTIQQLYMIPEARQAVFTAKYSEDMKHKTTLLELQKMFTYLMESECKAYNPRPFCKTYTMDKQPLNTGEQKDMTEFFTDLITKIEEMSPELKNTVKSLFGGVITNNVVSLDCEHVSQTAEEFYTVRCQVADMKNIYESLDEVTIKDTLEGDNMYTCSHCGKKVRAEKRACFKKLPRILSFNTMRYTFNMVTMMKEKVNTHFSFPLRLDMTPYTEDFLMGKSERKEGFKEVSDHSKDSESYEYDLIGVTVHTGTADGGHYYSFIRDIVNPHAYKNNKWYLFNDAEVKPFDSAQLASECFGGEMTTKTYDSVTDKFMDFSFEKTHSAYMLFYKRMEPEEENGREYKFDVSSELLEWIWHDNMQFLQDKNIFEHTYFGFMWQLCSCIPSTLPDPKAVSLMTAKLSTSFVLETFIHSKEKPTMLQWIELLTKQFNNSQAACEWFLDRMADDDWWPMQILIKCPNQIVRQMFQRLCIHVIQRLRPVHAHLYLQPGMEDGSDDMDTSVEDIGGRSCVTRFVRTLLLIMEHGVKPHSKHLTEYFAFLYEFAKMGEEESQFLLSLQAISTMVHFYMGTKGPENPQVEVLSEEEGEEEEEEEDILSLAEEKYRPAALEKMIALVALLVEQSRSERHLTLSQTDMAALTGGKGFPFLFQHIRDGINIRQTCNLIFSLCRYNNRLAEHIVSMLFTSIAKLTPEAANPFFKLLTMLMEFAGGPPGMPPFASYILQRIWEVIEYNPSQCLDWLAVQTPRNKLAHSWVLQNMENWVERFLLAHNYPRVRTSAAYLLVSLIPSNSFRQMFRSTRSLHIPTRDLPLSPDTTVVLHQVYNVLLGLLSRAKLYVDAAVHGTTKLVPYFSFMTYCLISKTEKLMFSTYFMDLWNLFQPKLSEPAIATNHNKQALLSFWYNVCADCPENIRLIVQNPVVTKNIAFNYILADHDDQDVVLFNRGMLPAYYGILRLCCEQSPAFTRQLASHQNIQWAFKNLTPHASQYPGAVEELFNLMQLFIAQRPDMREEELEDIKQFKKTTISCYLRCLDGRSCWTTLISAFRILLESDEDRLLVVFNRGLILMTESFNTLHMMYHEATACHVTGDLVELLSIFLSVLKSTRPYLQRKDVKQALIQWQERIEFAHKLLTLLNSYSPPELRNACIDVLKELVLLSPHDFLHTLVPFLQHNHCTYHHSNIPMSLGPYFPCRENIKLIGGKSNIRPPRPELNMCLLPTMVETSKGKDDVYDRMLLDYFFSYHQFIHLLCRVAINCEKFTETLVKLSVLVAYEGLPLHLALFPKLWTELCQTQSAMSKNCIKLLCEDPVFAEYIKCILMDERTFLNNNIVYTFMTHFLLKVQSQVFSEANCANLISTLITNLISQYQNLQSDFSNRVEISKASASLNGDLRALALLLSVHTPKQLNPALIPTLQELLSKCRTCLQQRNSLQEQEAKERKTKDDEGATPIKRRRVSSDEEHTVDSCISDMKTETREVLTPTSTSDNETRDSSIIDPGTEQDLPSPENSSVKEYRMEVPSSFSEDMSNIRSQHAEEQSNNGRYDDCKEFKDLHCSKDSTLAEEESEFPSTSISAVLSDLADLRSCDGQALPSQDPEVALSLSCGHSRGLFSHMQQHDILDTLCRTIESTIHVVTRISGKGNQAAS
Procedure, shortened: (§1)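 HEK293T lysate in Tris/CHAPS/IGEPAL buffer with protease inhibitors (495 µg per sample) was given fragment at 200 µM or vehicle for 3 h, in triplicate. It then received Biotin-Ahx-Ub-VS at 0.5 µM final for 1 h. Labelled DUBs were NeutrAvidin-enriched, digested with LysC and trypsin, and run by diaPASEF LC-MS/MS. Values are average log2 fragment/vehicle ratios by unpaired t-test on global-median-normalised Spectronaut quantities of proteins with ≥2 unique peptides.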

USP36 = molecular target: T1, USP36 (UniProt Q9P275)
T1 sequence (whole entry): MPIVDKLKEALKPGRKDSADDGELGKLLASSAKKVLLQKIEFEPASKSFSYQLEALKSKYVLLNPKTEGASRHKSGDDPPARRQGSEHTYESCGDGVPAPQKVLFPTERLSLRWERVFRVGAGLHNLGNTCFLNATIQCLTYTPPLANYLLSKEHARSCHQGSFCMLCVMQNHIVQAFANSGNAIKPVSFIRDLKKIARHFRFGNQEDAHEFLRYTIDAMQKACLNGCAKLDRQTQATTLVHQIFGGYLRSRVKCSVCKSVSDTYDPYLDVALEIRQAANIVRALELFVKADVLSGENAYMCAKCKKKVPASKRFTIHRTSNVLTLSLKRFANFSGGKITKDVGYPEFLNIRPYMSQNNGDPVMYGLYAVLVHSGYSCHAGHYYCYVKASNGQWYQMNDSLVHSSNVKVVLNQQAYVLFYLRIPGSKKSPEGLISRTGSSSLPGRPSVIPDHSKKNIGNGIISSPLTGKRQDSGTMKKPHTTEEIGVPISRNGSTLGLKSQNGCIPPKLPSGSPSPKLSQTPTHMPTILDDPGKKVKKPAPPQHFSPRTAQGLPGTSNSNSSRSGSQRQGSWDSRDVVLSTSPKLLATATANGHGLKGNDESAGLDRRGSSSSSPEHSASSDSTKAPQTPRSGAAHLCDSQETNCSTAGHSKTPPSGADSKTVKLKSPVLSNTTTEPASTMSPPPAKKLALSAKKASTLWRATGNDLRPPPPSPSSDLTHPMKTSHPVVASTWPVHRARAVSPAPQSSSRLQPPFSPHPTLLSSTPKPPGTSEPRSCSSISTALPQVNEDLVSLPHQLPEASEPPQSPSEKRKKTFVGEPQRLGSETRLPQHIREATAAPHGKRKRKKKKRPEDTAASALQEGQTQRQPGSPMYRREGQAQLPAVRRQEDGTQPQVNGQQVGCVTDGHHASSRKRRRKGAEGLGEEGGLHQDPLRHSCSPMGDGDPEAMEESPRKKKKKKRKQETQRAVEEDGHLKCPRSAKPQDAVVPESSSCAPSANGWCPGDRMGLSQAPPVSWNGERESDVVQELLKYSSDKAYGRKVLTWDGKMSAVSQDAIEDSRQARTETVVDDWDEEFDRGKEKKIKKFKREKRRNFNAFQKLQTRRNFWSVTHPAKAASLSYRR
Procedure, shortened: as §1

USP38 = molecular target: T2, USP38 (UniProt Q8NB14)
T2 sequence (whole entry): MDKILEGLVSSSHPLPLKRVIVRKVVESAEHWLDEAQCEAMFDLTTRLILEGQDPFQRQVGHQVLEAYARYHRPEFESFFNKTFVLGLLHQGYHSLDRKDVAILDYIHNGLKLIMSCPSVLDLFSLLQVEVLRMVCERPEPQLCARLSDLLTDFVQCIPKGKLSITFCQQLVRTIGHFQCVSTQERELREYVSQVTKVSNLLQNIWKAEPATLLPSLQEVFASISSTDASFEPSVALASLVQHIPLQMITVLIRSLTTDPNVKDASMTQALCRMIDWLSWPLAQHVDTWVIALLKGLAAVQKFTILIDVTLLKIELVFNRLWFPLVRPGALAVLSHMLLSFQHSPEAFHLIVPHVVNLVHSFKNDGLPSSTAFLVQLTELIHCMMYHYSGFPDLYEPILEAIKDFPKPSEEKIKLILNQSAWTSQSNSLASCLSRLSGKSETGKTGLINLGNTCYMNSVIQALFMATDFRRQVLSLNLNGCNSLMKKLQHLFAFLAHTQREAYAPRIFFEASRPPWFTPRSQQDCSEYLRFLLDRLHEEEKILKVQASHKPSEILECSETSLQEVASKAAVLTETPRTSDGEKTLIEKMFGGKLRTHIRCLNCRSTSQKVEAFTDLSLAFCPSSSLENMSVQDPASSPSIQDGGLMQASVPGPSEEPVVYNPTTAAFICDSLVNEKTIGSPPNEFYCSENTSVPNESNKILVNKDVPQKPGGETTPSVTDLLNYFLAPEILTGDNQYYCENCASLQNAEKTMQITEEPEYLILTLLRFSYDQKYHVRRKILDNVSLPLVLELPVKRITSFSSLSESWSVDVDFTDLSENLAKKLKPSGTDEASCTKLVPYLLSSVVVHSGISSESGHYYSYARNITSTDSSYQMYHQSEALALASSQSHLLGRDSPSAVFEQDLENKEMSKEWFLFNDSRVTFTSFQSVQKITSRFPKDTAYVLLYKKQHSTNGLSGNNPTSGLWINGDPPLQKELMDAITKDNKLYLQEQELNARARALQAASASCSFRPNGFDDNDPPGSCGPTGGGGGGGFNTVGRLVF
Procedure, shortened: as §1

USP39 = molecular target: T3, USP39 (UniProt Q53GS9)
T3 sequence (whole entry): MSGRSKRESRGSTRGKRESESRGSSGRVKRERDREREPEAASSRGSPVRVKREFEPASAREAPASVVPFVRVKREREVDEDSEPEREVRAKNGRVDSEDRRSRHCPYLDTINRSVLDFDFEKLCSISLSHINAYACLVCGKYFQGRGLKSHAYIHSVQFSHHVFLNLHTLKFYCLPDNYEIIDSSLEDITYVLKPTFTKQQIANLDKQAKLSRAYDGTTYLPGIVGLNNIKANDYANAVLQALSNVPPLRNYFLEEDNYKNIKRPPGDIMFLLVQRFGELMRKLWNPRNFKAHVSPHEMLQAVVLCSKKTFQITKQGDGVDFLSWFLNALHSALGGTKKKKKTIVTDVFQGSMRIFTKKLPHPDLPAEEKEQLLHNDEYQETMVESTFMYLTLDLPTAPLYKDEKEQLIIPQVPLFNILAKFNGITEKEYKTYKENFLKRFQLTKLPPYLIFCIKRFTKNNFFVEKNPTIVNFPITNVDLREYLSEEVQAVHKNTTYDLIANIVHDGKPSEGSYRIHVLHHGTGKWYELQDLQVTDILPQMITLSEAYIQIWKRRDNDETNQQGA
Procedure, shortened: as §1

USP4 = molecular target: T4, USP4 (UniProt Q13107)
T4 sequence (whole entry): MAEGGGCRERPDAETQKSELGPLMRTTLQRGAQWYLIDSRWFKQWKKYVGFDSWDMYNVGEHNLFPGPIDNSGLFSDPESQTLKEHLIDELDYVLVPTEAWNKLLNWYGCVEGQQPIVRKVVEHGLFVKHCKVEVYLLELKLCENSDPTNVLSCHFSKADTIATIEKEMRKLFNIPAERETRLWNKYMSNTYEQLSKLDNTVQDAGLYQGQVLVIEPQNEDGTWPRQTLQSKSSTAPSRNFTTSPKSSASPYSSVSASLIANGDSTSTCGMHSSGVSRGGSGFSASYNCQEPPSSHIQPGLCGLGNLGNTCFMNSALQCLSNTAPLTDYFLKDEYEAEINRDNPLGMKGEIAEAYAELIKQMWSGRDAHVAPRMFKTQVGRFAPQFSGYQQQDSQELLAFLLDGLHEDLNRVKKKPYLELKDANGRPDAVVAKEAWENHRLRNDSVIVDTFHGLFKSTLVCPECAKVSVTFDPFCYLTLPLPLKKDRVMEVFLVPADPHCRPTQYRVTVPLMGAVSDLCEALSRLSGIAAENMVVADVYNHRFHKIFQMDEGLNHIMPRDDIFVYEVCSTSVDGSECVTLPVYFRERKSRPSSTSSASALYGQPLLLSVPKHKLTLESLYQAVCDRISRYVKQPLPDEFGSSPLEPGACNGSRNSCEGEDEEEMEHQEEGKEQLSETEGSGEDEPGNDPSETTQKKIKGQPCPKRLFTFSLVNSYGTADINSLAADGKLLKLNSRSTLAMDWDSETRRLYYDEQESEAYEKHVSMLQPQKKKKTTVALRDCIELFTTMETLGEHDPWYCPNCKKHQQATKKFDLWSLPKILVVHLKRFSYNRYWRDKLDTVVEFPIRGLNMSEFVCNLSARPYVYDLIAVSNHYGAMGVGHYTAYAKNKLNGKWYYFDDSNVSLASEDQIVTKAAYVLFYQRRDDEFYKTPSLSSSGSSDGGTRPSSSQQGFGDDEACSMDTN
Procedure, shortened: as §1

Measured: log2 ratio of Biotin-Ahx-Ub-VS probe labelling

Cc1ccc(N2CCC(NC(=O)CCl)C2=O)cc1 (stereo not given)
inactive: USP34 0.132 | USP36 -0.156 | USP38 0.0543 | USP39 0.064 | USP4 0.0879
